Among all 2,400 compounds or so, about 360 (15%) were called active. Only a sample is shown. Potency and affinity values are given separately. Values without a mark were called inactive.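 Rule for the calls: active = viability falls under 70% at one or more tested concentrations, taken as toxicity; inactive = viability stays over 70% at every dose.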
assay: HeLa cell cytotoxicity, dose response, cytotoxicity control for MgcRacGAP inhibitor project (AID 624300); details: CellTiter-Glo luminescence, 24 h; series mostly up to 100 µM; viability: at the top concentration;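 note: 100% = median of untreated control wells on the same plate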

Row | SMILES | viability [%]
1 | COc1cc(/C=C2\SC(=S)N(NC(=O)c3ccncc3)C2=O)ccc1O | 90.9
2 | COc1cc(/C=C2/SC(=S)N(c3c(C)n(C)n(-c4ccccc4)c3=O)C2=O)ccc1O | 90.8
3 | CCOc1cc(/C=C2\SC(N)=NC2=O)ccc1O | 95.2
4 | COc1cc(C=C2NC(=O)NC2=O)ccc1O | 108
5 | CCOC(=O)C1CCCN(C2=NC(=O)/C(=C/c3ccc(O)c(OC)c3)S2)C1 (stereo unspecified) | 91.8
6 | COc1cc(/C=C2\SC(=Nc3c(C)n(C)n(-c4ccccc4)c3=O)NC2=O)ccc1O | 97.3
7 | COc1cc(/C=C2\SC(N3CCC(C)CC3)=NC2=O)ccc1O | 106
8 | O=C1/C(=C\c2ccc(O)c(O)c2)N=C2CCCCCN12 | 98.1
9 | COc1cc(/C=N/NC(=O)c2cccc(N3CCCC3=O)c2)ccc1O | 97.9
10 | COc1ccc2cc(C(=O)Nc3ccc(O)cc3)sc(=O)c2c1OC | 99.2
11 | CC(C)(C)NC(=S)Nc1ccc(Nc2ccccc2)cc1 | 100
12 | Oc1ccc(Cl)cc1C=Nc1ccc2c3c(cccc13)CC2 | 99.6
13 | CC(=O)N1CCN(c2ccc(NCc3ccc4c(c3)OCO4)cc2)CC1 | 95.3
14 | O=C(Nc1ccc(O)cc1)c1ccc2c(c1)C(=O)N(Cc1ccccc1)C2=O | 98
15 | Nc1c(/C=C2/C=CC(=O)C(O)=C2)c(=O)nc2sc(CC(=O)N3CCOCC3)nn12 | 97.2
16 | Cc1ccc(-c2csc3n[nH]c(=S)n23)cc1 | 94
17 | COc1cc(/C=C/C(=O)OCC(=O)Nc2cc(S(=O)(=O)N3CCCCC3)ccc2C)ccc1O | 91.2
18 | COc1cc(/C=C2\SC(N)=NC2=O)cc(Cl)c1O | 89
19 | COc1cc(/C=C2\SC(c3ccc(C)cc3)=NC2=O)cc(OC)c1O | 89
20 | COc1cc(C=C2CN(C)C(=O)C2=O)ccc1O | 90.1
21 | COc1cc(/C=C2\SC(=S)N(NC(=O)c3ccc(O)cc3)C2=O)ccc1O | 95.7
22 | COc1cc(/C=c2\sc3n(c2=O)CCCN=3)ccc1O | 92.2
23 | COc1cc(/C=C2\SC(=S)N(NC(=O)c3cccc(O)c3)C2=O)ccc1O | 106
24 | CNc1nc2c3ccccc3n(C(C)=O)c2s1 | 97.2

Row | SMILES | viability [%]
25 | COc1ccc(C2NC(=O)C(C#N)=C(S)N2c2ccccc2)cc1OC (stereo unspecified) | 91.9
26 | CCOCCCNc1nc(=S)[nH]c2cc(OC)c(OC)cc12 | 94.4
27 | COc1ccc(CN(C)CCc2ccccn2)c(OC)c1OC | 105
28 | CN(C)c1ncnc2c1NC1=C(S2)C(=NCCCC(=O)O)CC(C)(C)C1 | 95.6
29 | O=C(N/N=C/c1ccc(O)cc1)c1csc2ccccc12 | 93.1
30 | COc1cc(/C=N/NC(=O)CCc2n[nH]c(=O)[nH]c2=O)ccc1O | 104
31 | CN1CCN(CCOCCOc2ccc(Br)cc2Cl)CC1 | 97
32 | Clc1cc(Br)ccc1OCCOCCN1CCCC1 | 95.9
33 | CCCCn1c(=S)[nH]c2c(=O)n(C)c(=O)n(C)c21 | 101
34 | O=[N+]([O-])/C(C=Nc1ccccc1O)=C\Nc1ccccc1O | 99.3
35 | CN(Cc1ccccc1)C(=O)C1CCCN(Cc2ccc(Cl)cc2)C1 (stereo unspecified) | 90.4
36 | COc1cc(/C=N/NC(=O)c2ccccc2NS(=O)(=O)c2cccs2)ccc1O | 101
37 | COC(=O)C1=C(C)N(Cc2ccco2)C(=O)C1 | 99.1
38 | CCOc1cc(/C=C2\C(=O)N(Cc3ccco3)C(C)=C2C(=O)OC)ccc1O | 88.9
39 | Oc1ccc(Br)cc1C=Nc1ccc2c3c(cccc13)CC2 | 99.1
40 | C#CCOCCOCCOCCNc1nc(N2CCN(C(=O)C([C@@H](C)O)n3cc([C@@H](N)CCCCN)nn3)CC2)nc(N2CCN(C(=O)[C@H](CCCN=C(N)N)n3cc(C(N)[C@@H](C)CC)nn3)CC2)n1 (stereo partly specified) | 102
41 | CCC(CC)N1CCN(C(=O)c2cccc(Cl)c2)CC1 | 100
42 | COc1cc(/C(C)=N/N2CCN(c3ccccc3OC)CC2)ccc1O | 98.8
43 | CN(C)C(=S)N=c1ssc(=S)n1Cc1cccnc1 | 117
44 | COc1cc(/C=N/n2c(-c3cc(C)[nH]n3)n[nH]c2=S)cc(OC)c1OC | 95.3
45 | COc1c(-c2ccc(O)c(O)c2)oc2cc(O)cc(O)c2c1=O | 93.9
46 | O=c1oc(-c2ccc(O)c(O)c2)cc2cccc(O)c12 | 75.5
47 | CCOC(=O)c1[nH]c2ccccc2c1NC(=S)Nc1cc(C)ccc1C | 101
48 | O=C(CN1CCN(c2ccc(O)cc2)CC1)Nc1ccccc1C(=O)NCCc1ccccc1 | 103

Row | SMILES | viability [%]
49 | S=c1[nH]nc(-c2ccco2)n1/N=C/c1ccc(Cl)cc1 | 90.3
50 | COc1cc2c(cc1OC)C1(CCCC1)C(N)=C2C#N | 96.8
51 | Oc1cc(O)cc(-c2cc3ccc(O)cc3o2)c1 | 109
52 | COc1ccc(NC2CCCN(C(=O)C3=NNC(=O)CC3)C2)cc1 (stereo unspecified) | 100
53 | N#Cc1ccccc1OCCCN1CCC(Cc2ccccc2)CC1 | 83.8
54 | Cc1nnc(N=c2ssnc2Cl)o1 | 97.2
55 | COc1cc(C(C)=NNC(=O)c2ccncc2)ccc1O | 95
56 | CCCn1c(=O)c2ccccc2n2c(SCCNCCO)nnc12 | 98.8
57 | Cc1ccc(NCc2ccccc2O)cc1C | 90.7
58 | O=C1OCC/C1=C\c1ccc(O)cc1 | 100
59 | COc1cc(/C=N/NC(=O)/C(=C/c2ccccc2)CCO)ccc1O | 96.7
60 | CCN(CC)CCOC(=O)c1ccc(N/C=C(/C#N)c2nc(-c3ccc4c(c3)OCO4)cs2)cc1 | 97
61 | COc1ccc(-c2cc(C(=O)Nc3ccc(O)cc3)c3ccccc3n2)cc1OC | 85.8
62 | Cc1cc(NC(=O)c2sc3ccccc3c2O)no1 | 97.1
63 | COc1cccc(C(=O)N2CCN(C3CCN(Cc4ccccc4)CC3)CC2)c1OC | 102
64 | CCN(CC)c1ccc(NC(=O)CN2CCN(c3ccccn3)CC2)cc1 | 102
65 | O=C(/C(=C/c1cccnc1)n1ccnc1)c1ccc(Cl)cc1Cl | 81.6
66 | CCOc1cc(/C=N/NC(=O)c2cc(C3CC3)[nH]n2)ccc1O | 112
67 | COc1cc(/C=N/NC(=O)CC(=O)NC2CCCCC2)ccc1O | 98.5
68 | COc1cc(/C=N\NC(=O)C2CC3C=CC2C3)ccc1O (stereo unspecified) | 96.2
69 | O=C(N/N=C/c1ccc(O)cc1)NC12CC3CC(CC(C3)C1)C2 | 100
70 | CCOc1cc(C=NNC(=O)CCCC(=O)NN=Cc2ccc(O)c(OCC)c2)ccc1O | 104
71 | CCOc1cc(/C=N/NC(=O)C2CCCC2)ccc1O | 102
72 | COc1cc(/C=N/NC(=S)NCCN2CCOCC2)ccc1O | 94.8

Row | SMILES | viability [%]
73 | CCOc1cc(/C=N/NC(=O)C(OC)c2ccccc2)ccc1O (stereo unspecified) | 101
74 | CSc1nc(O)c(/C=C2\C=Nc3ccccc32)[nH]1 | 90.4
75 | COc1ccc(NC2CCCN(C(=O)c3ccc(C)c(N4CCNC4=O)c3)C2)cc1 (stereo unspecified) | 98.6
76 | CCOCCCNCC(=O)NCC1CCCCC1 | 102
77 | COc1cc(NC(=O)COC(=O)/C=C/c2ccc(O)c(OC)c2)cc(OC)c1 | 92.4
78 | Nc1ccc(N2CCN(c3ccccc3)CC2)c(F)c1 | 101
79 | O=C1CSC(=S)N1Nc1ccccc1 | 100
80 | Nc1ccc(N=Nc2ccc(O)cc2)c(N)n1 | 81.5
81 | Cc1ccc(N2C(S)=C(C#N)C(=O)NC23CCCCC3)cc1 | 96.6
82 | Cc1cccc(-n2c(=O)c3ccccc3n3c(=S)[nH]nc23)c1C | 104
83 | OCCN1CCN(CC(O)COC(c2ccc(F)cc2)c2ccc(F)cc2)CC1 (stereo unspecified) | 101
84 | COc1ccc(OCC(O)CN2CCCC2)cc1 (stereo unspecified) | 102
85 | c1ccc(CNC23CC4CC(CC(C4)C2)C3)nc1 | 100
86 | COc1ccc(S(=O)(=O)N2CCC(N3CCN(Cc4ccccc4)CC3)CC2)cc1 | 98.1
87 | O=C(CSc1cn[nH]n1)Nc1cccc(C(=O)O)c1 | 94.8
88 | CN(CCOc1ccc(Cl)c(Cl)c1)Cc1ccccc1 | 89.3
89 | Cc1cc(C)c(OCCCCN(C)Cc2ccccc2)c(C)c1 | 89.7
90 | Cc1ccc(OCCCCNC(C)(C)C)c([N+](=O)[O-])c1 | 95.7
91 | Cc1ccc(-n2[nH]c(=O)c3cccnc32)cc1 | 96.6
92 | Nc1ccc(N2CCN(C(=O)c3cccs3)CC2)cc1 | 103
93 | COc1cc(/C=N/Nc2nc3ccccc3s2)ccc1O | 88.9
94 | COc1cc(/C=C/C(=O)OCC(=O)NCCCc2ccccc2)ccc1O | 91.6
95 | CC(=O)Nc1n[nH]c(=S)s1 | 102
96 | O=C(N/N=C/c1sc2ccccc2c1O)c1cccc2ccccc12 | 88.4

Row | SMILES | viability [%]
97 | O=C(CNC(=O)c1ccc2c(c1)OCCO2)N/N=C/c1ccc(O)cc1O | 109
98 | CN(C)/C=C1/C=C(c2ccccc2)OC1=O | 106
99 | COc1cc(/C=N/N=C2/NC(=O)C(c3ccccc3)S2)ccc1O (stereo unspecified) | 92
100 | O=C(CN1CCCCCC1)NN(Cc1ccccc1)c1ccccc1 | 101
101 | S=C(NCCCN1CCOCC1)Nc1ccc(Nc2ccccc2)cc1 | 103
102 | Clc1ccccc1CNCc1ccc2c(c1)OCO2 | 97.4
103 | COc1cc(CNc2ncc(-c3ccc(Br)cc3)n2C)cc(OC)c1O | 99.2
104 | COc1ccccc1CNc1ncc(-c2ccccc2)n1C | 81.4
105 | COc1ccc(CNc2ncc(-c3ccc(Br)cc3)n2C)cc1OC | 93.4
106 | Cn1c(-c2ccccc2)cnc1NCc1ccc(-c2ccccc2)cc1 | 86.2
107 | Cc1ccc(CNc2ncc(-c3ccccc3)n2C)o1 | 96.2
108 | O=C1c2ccccc2C(=O)N1/N=C/c1ccc(O)c(O)c1 | 98.4
109 | COc1ccc(C(=O)CCC(=O)Nc2cc(Cl)c(O)c(Cl)c2)cc1 | 103
110 | N#CC1=C(N)NC(=S)C(C(N)=O)C1c1ccc([N+](=O)[O-])cc1 (stereo unspecified) | 101
111 | Cc1ccc(COC(=O)Cc2coc3cc(O)ccc23)cc1 | 109
112 | CCS(=O)(=O)c1cc([N+](=O)[O-])c(Sc2ccccc2N)s1 | 97.9
113 | CCOc1cc(/C=N/NC(=O)NN(C)c2ncc(C(F)(F)F)cc2Cl)ccc1O | 104
114 | O=C(Cc1ccc(Cl)cc1)N/N=C/c1ccc(O)c(O)c1 | 104
115 | O=c1c(O)c(-c2ccc(O)c(O)c2)oc2cc(O)ccc12 | 93.5
116 | COC(=O)c1[nH]c2ccc(Cl)cc2c1NC(=O)Oc1ccccc1 | 90.4

Source: PubChem BioAssay AID624300 (Southern Research Specialized Biocontainment Screening …, 2012)
